GAA spleen mod – qHTS Assay for Inhibitors and Activators of Human alpha-Glucosidase From Spleen Homogenate | Lysosomal alpha-glucosidase (Homo sapiens), P10253 | human spleen homogenate, 4-MU-alpha-glucoside fluorescence | Potency, µM (highest dose often 79.9 µM), inactives show at the highest dose activity change, negative = inhibition, actives largely listed as inhibitors | 0.006% of 240,000 active | AID 2112, 2009;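 further: potency means the concentration at half of the fitted maximal effect; 0% = enzyme with vehicle and -100% = no enzyme basal signal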
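AC50 values come from Hill-equation fits of concentration-response data, normalized to no-enzyme and full-activity controls. Enzyme source: 1 ug human spleen homogenate; 1 mM fluorogenic 4-MU glucoside, pH 5.0 citrate buffer, 37 C, 40 min.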
N370S GC mod – qHTS Assay for Inhibitors and Activators of N370S glucocerebrosidase as a Potential Chaperone Treatment of Gaucher Disease; Lysosomal acid glucosylceramidase (Homo sapiens), P04062; N370S GC spleen homogenate, 4MU-glucoside fluorescence; Potency, µM (doses to about 59.4 µM), for the others: at the top dose activity change, negative = inhibition, usual class: inhibitors; 0.092% of 330,000 active; AID 2101, 2009;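 further: potency means the concentration at half of the fitted maximal effect; 0% = full enzyme activity and -100% = no enzyme basal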
aGal spleen mod – qHTS Assay for Inhibitors and Activators of Human alpha-Galactosidase From Spleen Homogenate. human spleen homogenate, 4MU-alpha-Gal fluorescence, 40 min. Potency, µM (titrated, usually from 80 µM), without a hit: at the top dose activity change, negative = inhibition, actives largely listed as inhibitors. 0.008% of 240,000 active;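 further: potency means the concentration at half of the fitted maximal effect; 0% = enzyme with vehicle and -100% = no enzyme basal signal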
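Human spleen homogenate (1 ug) as enzyme source, 4-methylumbelliferyl-alpha-D-galactopyranoside 1 mM final, citrate/phosphate pH 5.0 with 0.01% Tween-20. Compounds 40 min at 37C, NaOH/glycine stop; fluorescence Ex 365/Em 440, Hill-fit AC50.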
GAA inhib – qHTS Assay for Inhibitors of Human alpha-Glucosidase as a Potential Chaperone Treatment of Pompe Disease; purified human GAA, 4-MU-alpha-glucoside fluorescence; Lysosomal alpha-glucosidase (Homo sapiens), P10253; AID 1466, 2008; Potency, µM (top dose mostly 76.9 µM), inactives show top-dose activity change, negative = inhibition, actives largely listed as inhibitors; 0.005% of 200,000 active;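 further: potency means the concentration at half of the fitted maximal effect; plate controls were uninhibited enzyme wells for no effect and no-enzyme background for full effect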
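Fluorogenic assay: 4 nM human alpha-glucosidase with 400 uM 4-methylumbelliferyl-alpha-D-pyranoside in 50 mM citrate/phosphate, 0.005% Tween-20, pH 5.0, 20 min at room temperature. Compounds tested up to 77 uM; AC50 from Hill fits.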
GAA glycogen mod – qHTS Assay for Inhibitors and Activators of Human alpha-Glucosidase Cleavage of Glycogen; Lysosomal alpha-glucosidase (Homo sapiens), P10253; recombinant GAA, glycogen substrate, Amplex Red glucose oxidase fluorescence; Potency, µM (titrated, usually from 76.4 µM), without a hit: top-dose activity change, negative = inhibition, hits mostly inhibitors; 0.38% of 300,000 active; AID 2100, 2009;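 further: potency means the concentration at half of the fitted maximal effect; 0% = full enzyme reaction and -100% = no-enzyme basal signal; the screen sought inhibitors and activators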
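Natural-substrate format: glycogen cleavage by 4 nM human enzyme, glucose read by Amplex Red coupling (Ex 573, Em 610 nm). Normalized to enzyme and no-enzyme controls.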
GLA inh pH 4.5 – qHTS Assay for Inhibitors of Human alpha-Galactosidase at pH 4.5; Alpha-galactosidase A (Homo sapiens), P06280; purified enzyme, 4-MU-alpha-Gal fluorescence, pH 4.5; activity change, negative = inhibition, % at 105 µM; 230,000 tested, under 10 active; AID 1467, 2008;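 further: 0% = full activity with enzyme and -100% = basal without enzyme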
Target sequence (P06280 whole entry, looked up): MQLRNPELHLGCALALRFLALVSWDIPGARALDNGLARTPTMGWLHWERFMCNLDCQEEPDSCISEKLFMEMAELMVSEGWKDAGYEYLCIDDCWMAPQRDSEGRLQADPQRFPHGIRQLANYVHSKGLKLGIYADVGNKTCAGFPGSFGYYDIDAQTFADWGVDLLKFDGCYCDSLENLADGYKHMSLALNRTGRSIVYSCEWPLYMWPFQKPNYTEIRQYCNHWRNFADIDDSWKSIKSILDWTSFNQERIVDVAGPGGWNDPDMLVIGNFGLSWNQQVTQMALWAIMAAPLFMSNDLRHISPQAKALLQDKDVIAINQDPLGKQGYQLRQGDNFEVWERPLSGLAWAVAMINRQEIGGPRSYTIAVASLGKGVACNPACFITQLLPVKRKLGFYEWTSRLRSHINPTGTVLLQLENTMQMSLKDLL
The depositor's hits bear a star; ? = inconclusive; . = no result given; ! = not active in a repeat; [ ] = remark or other dose. This is a sample that favours compounds with a hit; in the whole collection about 0.43% have one here. The call rests on the fitted dose curve; in most records, active means well fitted curve in the direction sought with a large enough effect; inconclusive means small, poorly fitted or top-dose-only effect, or another doubt; inactive means no such curve, though single readings can be large; an effect the other way counts as inactive or inconclusive.

SMILES	GAA spleen mod	N370S GC mod	aGal spleen mod	GAA inhib	GAA glycogen mod	GLA inh pH 4.5
CC1Sc2ccc(S(=O)(=O)CCC(=O)Nc3ccccc3Cl)cc2NC1=O (centres undefined)	.	?	.	.	-6%[76.3 µM]	.
COc1ccc(CN(C)c2ccc(-c3nc(-c4ccc(OC)c(OC)c4)no3)cc2[N+](=O)[O-])cc1	.	.	.	.	7%[76.3 µM]	.
Cc1ccc(CNc2ccc(N3CCOCC3)c(Cl)c2)cc1	.	9%	.	.	.	.
CCOc1ccc(NC(=O)NC(CC)Cn2nnc3ccccc3c2=O)cc1 (centres undefined)	.	.	.	.	-6%[76.3 µM]	.
CN(C)c1ccc(N/C=C/C(=O)c2ccccc2)cc1	5%	-9%	-14%	-13%	14µM*	3
CN1CCN(Cc2nc3ccccc3c(=O)n2Cc2nc(-c3ccc4ccccc4c3)cs2)CC1	-8%	11µM*	-3%	?	13%	3
O=C1CCCC2=C1Sc1ccccc1N2	8%	3%	4%	.	7.1µM*	3
COc1ccc(NC(=O)C2CCCN(S(=O)(=O)c3ccc(Br)s3)C2)cc1 (centres undefined)	.	.	.	.	15%[76.3 µM]	.
CCOc1ccc(N(CC(=O)Nc2ccc(C)cc2)S(=O)(=O)c2c(C)[nH]c(=O)[nH]c2=O)cc1	5%	2.8µM*	0%	.	3%	-6
Cc1ccc(NC(=S)NNC(=O)c2cn(C)nc2C)cc1	2%	1%	-12%	-3%	28µM*	-1
COc1cccc(-c2nc(NCc3ccccc3)c3ccccc3n2)c1O	.	3%	.	.	6%	.
S=C([S-])NCCNC(=S)[S-].[Zn+2]	0%	1%	-1%	.	.	.
COc1cc(-c2nc(-c3ccccc3)c(-c3ccc(Br)cc3)[nH]2)cc(OC)c1O	.	.	.	.	-27%[76.3 µM]	.
Cc1ccccc1Nc1c(-c2ccccn2)nc2ccccn12	-1%	-10%	-1%	-2%	?	-3
Cc1cccc(C)c1Nc1c(-c2ccc(N3CCOCC3)cc2)nc2ncccn12	-21%	9%	12%	6%	20µM*!	7
COc1ccc(S(=O)(=O)Nc2cc3c(cc2NCc2ccccc2)n(C)c(=O)n3C)cc1	.	.	.	.	10µM*	.
CCOC(=O)c1cc(-c2ccc(C)cc2)n(CC(=O)NC2CCCCCC2)c1C	.	.	.	.	1%[76.3 µM]	.
O=C1Cc2cc(S(=O)(=O)N3CCN(c4ccc(O)cc4)CC3)ccc2N1	.	.	.	.	6.7µM*	.
CC(=O)c1ccc(N2CCN(S(=O)(=O)c3ccc4c(c3)NC(=O)CO4)CC2)cc1	.	8%	.	.	-1%[76.3 µM]	.
Cc1cc(C)c(Nc2nn3c(=O)c4cc5c(cc4nc3s2)OCO5)c(C)c1	.	.	.	.	0%[76.3 µM]	.
